Compound activity from PubChem BioAssay.
Compounds with a hit are over-represented: about 12% of the library has one in this group of screens.
BAZ2B block: blocks human BAZ2B; actives 4.4% (n = 360,000); AlphaScreen BAZ2B-H3K14Ac peptide displacement; Potency, µM (doses to about 114 µM), actives largely listed as inhibitors; further: nearly all actives have a fitted effect of over 60% in size
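AlphaScreen luminescence quantifies BAZ2B engagement of H3K14Ac peptide; the protein and biotinylated peptide are both at 50 nM final, buffer PBS pH 7.4 with 0.01% Tween-20, all steps at room temperature.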
G9a inh: inhibitors of human histone lysine methyltransferase G9a | actives 8.8% (n = 350,000) | Potency, µM (titrated, usually from 102 µM), actives largely listed as inhibitors | G9a H3K9 monomethylation, AlphaScreen, 2 h | AID 504332; further: nearly all actives have a fitted effect of over 75% in size
Target sequence (Q96KQ7 913-1193 limits assumed): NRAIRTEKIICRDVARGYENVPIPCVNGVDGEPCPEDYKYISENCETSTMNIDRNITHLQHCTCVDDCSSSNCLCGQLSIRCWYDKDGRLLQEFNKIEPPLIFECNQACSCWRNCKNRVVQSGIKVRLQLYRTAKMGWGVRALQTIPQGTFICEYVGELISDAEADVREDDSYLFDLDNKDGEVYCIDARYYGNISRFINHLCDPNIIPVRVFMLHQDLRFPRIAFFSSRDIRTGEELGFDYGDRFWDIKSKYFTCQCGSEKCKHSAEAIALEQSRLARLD
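Compounds were preincubated with 20 nM G9a for 15 min, after which biotinylated H3K9 peptide (500 nM) and SAM (20 uM) started a 2 h room-temperature reaction. Monomethylated product was quantified by antibody-based AlphaScreen chemiluminescence.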
Sfp PPTase inh: Sfp phosphopantetheinyl transferase inhibition. Potency, µM, usual class: inhibitors. Q9F4F7. Biochemical Sfp PPTase activity, qHTS. actives 3.5% (n = 310,000);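 further: the enzyme is Sfp with the accession as filed and its product quenches rhodamine fluorescence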
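Sfp 15 nM + cpd, 15 min RT; start w/ rhodamine-CoA 5 uM, BHQ-2-YbbR 12.5 uM (final); 50 mM Hepes pH 7.6, 10 mM MgCl2, 0.01% NP-40, 0.01% BSA; read 525/598 nm at 0 and 30 min.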
HP1b binding inh: blocks HP1-beta chromodomain binding to methylated histone tails; AlphaScreen HP1-beta / biotin-H3K9me3 peptide binding; Potency, µM (top dose mostly 114 µM), most hits filed as inhibitors; actives 0.56% (n = 390,000); further: nearly all actives have a fitted effect of over 70% in size
Target sequence (P83916 whole entry, looked up): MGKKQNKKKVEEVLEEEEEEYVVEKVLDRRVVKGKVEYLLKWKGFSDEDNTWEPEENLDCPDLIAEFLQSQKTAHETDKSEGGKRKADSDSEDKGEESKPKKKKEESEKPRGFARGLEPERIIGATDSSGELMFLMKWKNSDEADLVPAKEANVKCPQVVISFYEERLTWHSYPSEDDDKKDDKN
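Compound inhibition of the preformed complex between 50 nM HP1-beta and 50 nM biotinylated H3K9me3 peptide was read by AlphaScreen. Buffer was PBS pH 7.4 with 0.01% Tween-20. Incubations ran 30 min at room temperature, with 10 ug/mL donor/acceptor beads.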
JMJD2A Tudor inh: inhibitors of human JMJD2A Tudor domain | O75164 | Potency, µM (doses to about 114 µM), hits mostly inhibitors | actives 4.4% (n = 390,000) | AlphaScreen JMJD2A-Tudor / H3K4me3 peptide binding; further: nearly all actives have a fitted effect of over 50% in size
TDP1 inh: TDP1 (human) enzyme inhibition | Q9NUW8 | recombinant TDP1, AlphaScreen DNA substrate cleavage | Potency, µM (doses to about 130 µM), most hits filed as inhibitors | actives 0.28% (n = 350,000); further: nearly all actives have a fitted effect of over 40% in size
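Here, a 5' biotin and 3' phosphotyrosine-FITC DNA oligonucleotide reports Tdp1 activity: intact substrate bridges AlphaScreen beads, while cleavage leaves a 3' phosphate and drops signal. All incubations at room temperature.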
Numbers stand for hits; . = inactive; ? = inconclusive; / = no result given; ! = not active in a repeat; [ ] = dose if it differs, or a comment. The call rests on the fitted dose curve; in most records, active means well fitted curve in the direction sought with a large enough effect; inconclusive means small, poorly fitted or top-dose-only effect, or another doubt; inactive means no such curve, though single readings can be large; an effect the other way counts as inactive or inconclusive.

SMILES | BAZ2B block | G9a inh | Sfp PPTase inh | HP1b binding inh | JMJD2A Tudor inh | TDP1 inh
CC1CCC/C(=C\Nc2ccc3c(c2)OCO3)C1=O (centres undefined) | ? | 8.91µM | ? | . | 100µM | .
COc1ccc2cc(S(=O)(=O)c3ccccc3F)c(=O)oc2c1 | . | . | / | . | . | .
Cc1cc(NC(=S)NC(=O)c2ccco2)c2ccccc2n1 | . | ? | 28.2µM | . | ? | .
O=C1C(Cl)=C(Nc2ccccc2O)C(=O)N1CCc1ccccc1 | 31.6µM | 3.16µM | 11.2µM | ? | 50.1µM | .
CC1(C)CC(=O)C2=C(C1)Nc1ccccc1S2 | ? | 40µM | . | . | . | .
COC(=O)c1[nH]c2cc(OC)c(OC)cc2c1NC(=O)CN1CCN(Cc2ccccc2)CC1 | . | . | . | / | / | .
Cc1cccc(N2CCN(Cc3oc(CO)cc(=O)c3O)CC2)c1C | . | .[12.7 µM] | . | . | ? | .
Cc1nnc(C)c2c(C)n(C(C)c3ccccc3)c(C)c12 (centres undefined) | . | . | ? | . | ? | .
CCc1c(C)sc(NC(=O)c2ccco2)c1C#N | . | / | . | . | . | .
Cc1ccc(C)c(S(=O)(=O)Nc2ccc3[nH]c(=O)[nH]c3c2)c1 | . | . | . | . | . | .
Fc1ccccc1-c1csc(=Nc2cccnc2)n1CC1CCCO1 (centres undefined) | ? | . | . | . | ? | .
Cc1nc2ccccc2nc1SCC(=O)c1ccccc1 | . | ? | 45µM | . | . | .
COc1cccc(-n2cc(C(=O)NCCc3cccc(C)c3)c3ccccc3c2=O)c1 | . | . | / | . | . | .
COc1c(F)c(F)cc2c(=O)c(C(=O)O)cn(C3CC3)c12 | ? | . | . | . | 28µM | /
COc1ccc(NC(=O)CSc2nc3ccc(Nc4nc(N5CCOCC5)nc(N5CCOCC5)n4)cc3s2)cc1 | . | ? | . | . | . | .
COc1cc2c(cc1OC)C(c1ccc(-c3ccccc3Cl)o1)=NCC2 | 28µM | 7.1µM | . | ? | ? | .
O=C(O)Cc1c(C(=O)O)[nH]c2ccc(C(=O)O)cc12 | ? | 50.1µM | . | . | . | .
C=CCOc1ccccc1CN1CCC(Cc2ccccc2)CC1 | ? | / | . | ? | 3.2µM | /
COC(=O)[C@H](CCSC)NC(=O)c1cc2c(cn1)[nH]c1ccccc12 | . | 1.78µM | 8.91µM | ? | ? | /
COc1cc(/C=N/O)ccc1OCc1ccc(Cl)cc1 | . | / | . | / | / | .
Cc1ccc(-c2csc(N3CCN(CCCn4c(-c5ccncc5)nc5ccccc54)CC3)n2)cc1 | ? | 50µM | . | ? | ? | /
CCOC(=O)Cn1nnnc1CN(Cc1ccc(OC)cc1)Cc1cc2cc(CC)ccc2[nH]c1=O | . | ? | 18µM | . | . | .
O=C(NC1CCCC1)c1ccc(CSc2nc3ccncc3n2Cc2cccc(F)c2)cc1 | . | ? | / | . | . | .
C#CCCCO/N=C1/C[C@@H](O)[C@@H](O)[C@@H]2[C@@H]3C(=O)N(Cc4ccccc4)C(=O)[C@H]3CC[C@H]12 | / | / | . | / | / | .[21 µM]
O=C1O[C@H]([C@@H](O)CO)C(O)=C1O | . | 13µM! | . | . | . | .
SMILES | BAZ2B block | G9a inh | Sfp PPTase inh | HP1b binding inh | JMJD2A Tudor inh | TDP1 inh
Cc1cccc(NC(=S)NC(=O)c2ccco2)n1 | . | . | . | . | . | .
COc1ccc(N2CCN(Cc3cc4c(cc3O)CCC4)CC2)cc1 | 32µM | ? | . | . | 16µM | .
Cc1ccc(C2NC(=O)c3sc(=S)n(-c4ccccc4)c3N2)cc1 (centres undefined) | . | ? | 39.8µM | . | . | .
COc1ccc(-c2nc3cnc(N4CCN(C)CC4)nc3n(Cc3cccs3)c2=O)cc1 | / | .[0.501 µM] | . | / | / | /
Cc1ccc(CN2CCN(/N=C\C=C\c3ccccc3)CC2)cc1 | 28.2µM | 35.5µM | . | ? | 39.8µM | .
O=C(COC(=O)c1cc([N+](=O)[O-])ccc1N1CCOCC1)Nc1ccc(Cl)cc1 | . | ? | . | . | ? | .
O=C(Cc1nc(-c2ccc([N+](=O)[O-])cc2)cs1)Nc1ccccc1 | . | / | . | . | . | .
CCOc1ccc(S(=O)(=O)N/N=C(\C)Cc2ccc(OC)cc2)cc1 | ? | 40µM | . | . | . | .
Cc1ccc(N2C(=O)c3ccccc3NC2(C(=O)O)c2ccccc2)cc1Cl (centres undefined) | . | . | . | . | . | /
COc1ccc(OC)c(NC(=O)Cn2nc(C)c3ccccc3c2=O)c1 | . | . | . | . | . | /
N=C1/C(=C\c2ccc(SCc3ccco3)o2)C(=O)N=C2SC=NN12 | ? | . | 79.4µM | . | ? | ?
Cc1ccc(C(=O)Nc2sc(C)c(-c3ccccc3)c2C(N)=O)cc1[N+](=O)[O-] | . | 40µM | 45µM | . | ? | .
COc1ccc(NS(=O)(=O)c2cnc(N)nc2)cc1Cl | . | . | / | . | 50µM | .
C#CCOCCOCCOCCNc1nc(N2CCOCC2)nc(N2CCN(C(=O)[C@H](Cc3ccc(O)cc3)n3cc([C@@H](N)CC(C)C)nn3)CC2)n1 | . | ? | . | . | . | .
CCOC(=O)c1c(NC(=O)c2ccco2)n(C2CCCCC2)c2nc3ccccc3nc12 | . | 50µM | . | . | . | .
COC(=O)CSc1nc2nc(C)c(Br)cc2[nH]1 | . | 7.9µM | . | . | . | .
COCCn1c(=O)c(-c2ccc(F)cc2)nc2cnc(N(C)C)nc21 | / | .[0.501 µM] | . | / | / | /
[O-]/C(=C(\C(=S)Nc1cccc2ccccc12)[n+]1ccccc1)c1cccs1 | ? | 35.5µM | ? | ? | 79.4µM | .
CCn1c(COc2ccc3c(c2)OCO3)nnc1SCC(=O)c1ccc(Cl)cc1 | . | 50µM | . | . | . | .
COc1ccc(NC(=O)CSc2nnc(-c3cccnc3)s2)cc1 | . | . | . | . | . | .
Cn1cccc1/C=N/NC(=O)CNc1ccc2ccccc2c1 | 25.1µM | 3.98µM | . | ? | 56.2µM | .
O=c1oc2ccc(Cl)cc2nc1/C=C(\O)c1ccco1 | 35µM | 8.9µM | ? | . | 89µM | .
O=[S+]([O-])(c1ccc2nsnc2c1)N1CCN([S+](=O)([O-])c2c(F)cccc2F)CC1 | / | / | / | / | . | /
COc1ccc(S(=O)(=O)N2CCN(C(=O)C3CC3)CC2)cc1 | . | . | . | . | . | .
CC(C)CN(c1ccccc1)S(=O)(=O)c1nnc(NC(=O)C2CCCCC2)s1 | . | . | / | . | . | .
N#CC1=C2SCN(Cc3ccco3)CN2C(=O)CC1c1cccc2ccccc12 (centres undefined) | ? | 0.89µM | 1.4µM | ? | 56µM | .
Cc1c(C(=O)Nc2ccc(F)cc2)cn2c(nc3ccccc32)c1C#N | . | . | . | . | . | /
